Data on 60 compounds can be found in PubChem BioAssay AID485317 (Broad Institute, 2010).

The structures appear in SMILES notation. Screen size: about 290,000 compounds; about 11,000 (3.8%) were called active.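 The calls were made as follows: active = mean replicate inhibition above about 79%, with every replicate also reaching it (limit read from the data); inconclusive = only one of the two criteria met; inactive = mean below limit and not every replicate reaching it.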 The list comes from a sample in which actives are over-represented; it also holds similar structures and randomly drawn compounds.

The target of this assay is FAD-linked sulfhydryl oxidase ALR (Homo sapiens) (UniProt P55789). In words: inhibitors of human ALR sulfhydryl oxidase, primary screen, biochemical, H2O2 detection, HRP-luminol luminescence, single point (AID 485317). As to conditions: purified ALR, DTT oxidation, stronger effect = higher value, concentration not given here.
FAD-linked sulfhydryl oxidase ALR (Homo sapiens), sequence (P55789 whole entry, looked up): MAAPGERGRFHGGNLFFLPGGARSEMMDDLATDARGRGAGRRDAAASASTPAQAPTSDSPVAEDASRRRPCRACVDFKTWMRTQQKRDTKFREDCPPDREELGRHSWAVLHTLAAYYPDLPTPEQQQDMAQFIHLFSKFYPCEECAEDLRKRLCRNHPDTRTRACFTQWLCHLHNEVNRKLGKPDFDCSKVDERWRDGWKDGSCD
As usually defined, the inhibition is the change of the read-out against control, counted positive when it falls. As to `O=c1c2ccccc2ncn1/N=C/c1ccccc1`, the inhibition was -10.9% (inactive).
Take `NS(=O)(=O)c1ccc(NC(=O)COC(=O)c2c3c(nc4ccccc24)/C(=C\c2ccc4c(c2)OCO4)CCC3)cc1`: the inhibition is -36% (inactive).
For the compound `COc1ccc(C2(O)C(=O)Nc3ccccc32)cc1` (stereo not given), the inhibition is -1.7% (inactive).
As to `C=Cn1c(C(=O)O)ccc1-c1ccc(OC)cc1`, the inhibition is 6.07% (inactive).
As for `Cc1ccc2c(CSc3nncs3)cc(=O)oc2c1`, the inhibition was -0.57% (inactive).
Consider `Cc1cccc(CS(=O)(=O)c2ncc(Cl)c(C(=O)Nc3ccc(F)cc3)n2)c1`, for which the inhibition was 98.4% (active).
`C=CCSc1nnc2c(n1)-c1cccc3cccc-2c13`: the inhibition was 9.81% (inactive).
Next, `CCC(O)CNc1nc(-n2nc(C)cc2C)nc2sc3c(c12)CC(C)(C)OC3` (stereo not given): -2.25% (inactive); `Cc1ccc(NC2CCCN(C(=O)CCc3cn[nH]c3)C2)cc1C` (stereo not given): 98.7% (active); `Cc1ccc(-c2nc(C)sc2CC(=O)OCC(=O)Nc2c(F)cccc2F)cc1`: -7.76% (inactive).
Next, `C/C(CC(=O)Nc1ccc(N(C)C)cc1)=N\NC(=O)c1ccccc1F`: 87.2% (active); `O=C1COc2ccc(C(=O)COC(=O)c3ccccc3Cl)cc2N1`: -5.15% (inactive).
Regarding `O=C(NCC1CC1)c1onc(CSc2ccccc2)c1C(=O)NCC1CC1`, the inhibition was -11.1% (inactive).
Take `O=C(NCCC1CCCCN1S(=O)(=O)c1ccccc1)C(=O)NCC1CCCO1` (stereo not given): the inhibition is -4.14% (inactive).
Take `Cc1cccc(C(=O)N[C@H](C(=O)NCc2cccs2)C(C)C)c1`: the inhibition was 0.403% (inactive).
As for `Cc1cccc(NC(=O)c2ccc(S(=O)(=O)N(C)CC3CCCO3)cc2)c1C` (stereo not given), the inhibition is -10.6% (inactive).
With `Cc1cccc(N2CCN(C(c3ccccc3)c3nnnn3CC3CCCO3)CC2)c1C` (stereo not given), the inhibition was -2.29% (inactive).
Next, `O=c1c2c(nc3n1CCCCC3)sc1c(O)cccc12`: 94.5% (active); `CCCCc1ccc(NS(=O)(=O)c2cccc(C(=O)N3CCCN(C)CC3)c2)cc1`: -4.55% (inactive).
Next, `CN(CC(=O)Nc1ccc(OC(F)F)cc1)S(=O)(=O)/C=C/c1ccccc1`: 0.776% (inactive); `COc1ccc(/C=N/Nc2cc(N3CCOCC3)nc(C)n2)c(OC)c1`: 32.1% (inactive); `Oc1ccc2ccccc2c1N=Nc1nccs1`: -13.2% (inactive).
Next, `CCc1ccc(Nc2n[n+](-c3ccccc3)c(-c3cccc(Cl)c3Cl)s2)cc1`: -4.3% (inactive); `Cc1nn(C)c(C)c1Sc1ccccc1N`: 99.2% (active); `COc1ccc(Br)cc1CN(C)C(=O)C1CC(=O)N(C2CCCC2)C1` (stereo not given): -9.84% (inactive).
As for `COc1ccc(N2CCN(C(=O)c3cccs3)CC2)cc1`, the inhibition is 93.9% (active).
Next, `Cc1ccc(S(=O)(=O)N2CCN(C)CC2)cc1`: -6.86% (inactive); `CCOc1cc(/C=C2\C(=N)N3N=C(C)SC3=NC2=O)ccc1OCCOc1ccccc1`: -3.65% (inactive).
For the compound `CCCCN(C(=O)CSCC(=O)Nc1ccc(OC)cc1)c1c(N)n(CCC)c(=O)[nH]c1=O`, the inhibition was 2.82% (inactive).
Regarding `O=C(NC(=S)Nc1ccc(Br)cc1F)C1CCCCC1`, the inhibition was -2.71% (inactive).
As to `COc1ccccc1/C=N/Nc1nc(C)c(C(C)=O)s1`, the inhibition is 3.01% (inactive).
Next, `Cc1ccc(Nc2ccc(C(N)=O)cc2[N+](=O)[O-])cc1`: -3.97% (inactive); `CCn1c(CNc2ccc(OC)cc2)nnc1SCC(=O)c1ccc(OC)cc1`: 98.6% (active).
In the case of `COc1cccc(N(CC(=O)N2CCc3ccccc3C2)S(C)(=O)=O)c1`, the inhibition was -14.9% (inactive).
Regarding `CC1CCCCC12NC(=O)N(CC(=O)N1CCN(c3ccccc3)CC1)C2=O` (stereo not given), the inhibition is 33.6% (inactive).
Next, `COc1ccccc1N1CCN(C(=O)c2cc3c(-c4ccc(Cl)cc4)nn(C)c3s2)CC1`: -109% (inactive).
`Cn1c(CC2Sc3ccccc3NC2=O)nnc1SCC(=O)c1ccc(Cl)cc1` (stereo not given): the inhibition is 92.8% (active).
`Cc1ccc(-n2c(-c3ccc(Cl)cc3)n[nH]c2=S)cc1`: the inhibition is -1.26% (inactive).
Take `CCN(CC)C(CNC(=O)CSc1nnnn1-c1cccc(F)c1)c1ccco1` (stereo not given): the inhibition is -5.32% (inactive).
On to `CCOc1ccc(C(C)NC(=O)CN2C(=O)NC3(CCCCC3)C2=O)cc1OCC` (stereo not given), for which the inhibition is -15.6% (inactive).
On to `CC(NC(=O)c1cccc(S(=O)(=O)N2CCc3ccccc3C2)c1)c1ccco1` (stereo not given), for which the inhibition was -3.35% (inactive).
Take `O=C(NNC(=O)C1CCC1)c1ccccc1`: the inhibition was -8.4% (inactive).
Next, `Cc1nn(CC#N)c(=O)n1N(C)c1ncc(C(F)(F)F)cc1Cl`: 0.914% (inactive); `Cc1cc(Nc2ccccc2)n(CCC#N)n1`: 98.6% (active).
Regarding `COc1cccc2c(N/N=C/c3ccco3)cc(C)nc12`, the inhibition was 91.2% (active).
For the compound `Cc1cc(C)c(S(=O)(=O)N2CCCC2CNC(=O)c2ccc3c(c2)OCO3)c(C)c1` (stereo not given), the inhibition is 0.666% (inactive).
`NC(=O)c1oc2ccccc2c1NC(=O)Cc1ccccc1`: the inhibition is -7.38% (inactive).
In the case of `O=C(COC(=O)c1cccs1)Nc1ccccc1Cl`, the inhibition is 2.46% (inactive).
For the compound `O=C(N/C(=C\c1ccc(O)cc1)C(=O)N1CCCCC1)c1ccccc1`, the inhibition was 99% (active).
`COc1ccc(C(=O)NC(Cc2ccc(OC(=O)c3ccc(OC)cc3)cc2)C(=O)O)cc1` (stereo not given): the inhibition was 15.2% (inactive).
`COc1cc(/C=C2/C(=O)NN(c3cccc(Cl)c3)C2=O)cc(Br)c1O`: the inhibition is 98.2% (active).
Next, `COc1ccc(-c2cc(C(=O)N(C)CC(=O)Nc3ccccc3Cl)c3ccccc3n2)cc1OC`: -3.41% (inactive); `COc1ccc(/C(C)=N/NC(=O)c2ccc3nc[nH]c3c2)cc1`: -6.54% (inactive); `O=C(N/C(=C\c1ccc(F)cc1)C(=O)N1CCCCCC1)c1ccccc1`: 39.9% (inactive).
On to `Cc1ccc(N=Nc2c(C)[nH]n(-c3ccccc3)c2=O)cc1`, for which the inhibition was -12.7% (inactive).
Next, `COc1ccc(CCNc2cc(N3CCN(C(=O)c4ccccc4OC)CC3)ccc2[N+](=O)[O-])cc1OC`: -7.83% (inactive); `O=C(NCc1ccc2c(c1)OCO2)c1cc([N+](=O)[O-])ccc1N1CCOCC1`: -3.3% (inactive).
With `CC(=O)N1CCOc2ccc(S(=O)(=O)N3CCN(c4cccc(C(F)(F)F)c4)CC3)cc21`, the inhibition was -1.95% (inactive).
Next, `COc1cc(/C=N/NC(=O)c2ccc(N3CCCC3=O)cc2)ccc1O`: 28% (inactive); `Cc1c(NC(=O)CN(C)CC(=O)Nc2ccc(F)c(F)c2F)c(=O)n(-c2ccccc2)n1C`: -2.04% (inactive).
